According to PubChem BioAssay (NCI):
This is part of a sample that, as a whole, favours compounds with a hit. Of some 83,000 tested, about 20% had one in any assay.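 Treatment: one concentration, 48 hours, 96-well format. Scoring: percent growth, with anything below 10 considered active.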 The source made the active and inactive calls.

Legend:
Experiment in all cases: NCI-60 one-dose screen, 48 h (100 = growth as untreated, 0 = no growth, -100 = all killed)
Conditions in all cases: 10 µM unless noted
SK-MEL-2 melanoma = tested on: SK-MEL-2 melanoma
EKVX NSCLC = tested on: EKVX NSCLC
SN12C renal = tested on: SN12C renal
UO-31 renal = tested on: UO-31 renal
TK-10 renal = tested on: TK-10 renal
ACHN renal = tested on: ACHN renal
CAKI-1 renal = tested on: CAKI-1 renal
A498 renal = tested on: A498 renal
CCRF-CEM leukemia = tested on: CCRF-CEM leukemia
MOLT-4 leukemia = tested on: MOLT-4 leukemia

Measured: growth

CC(C)(C)n1cc(-c2ccnc(NCCNS(=O)(=O)c3ccccc3)c2)c(-c2cccc(O)c2)n1
inactive: SK-MEL-2 melanoma 68.8% | EKVX NSCLC 63.4% | SN12C renal 71.8% | UO-31 renal 61.3% | TK-10 renal 92% | ACHN renal 67.1% | CAKI-1 renal 63.8% | A498 renal 55.1% | CCRF-CEM leukemia 46.5% | MOLT-4 leukemia 38.2%

COc1ccc(CNc2nccnn2)cc1
inactive: SK-MEL-2 melanoma 108% | EKVX NSCLC 99.1% | SN12C renal 108% | UO-31 renal 100% | TK-10 renal 93.4% | ACHN renal 98% | CAKI-1 renal 97.8% | A498 renal 90.2% | CCRF-CEM leukemia 114% | MOLT-4 leukemia 47.7%

CCC(=O)OCc1cccc(OC)c1
inactive: SK-MEL-2 melanoma 111% | EKVX NSCLC 91.3% | SN12C renal 99% | UO-31 renal 92.9% | TK-10 renal 119% | ACHN renal 93% | CAKI-1 renal 73.6% | A498 renal 102% | CCRF-CEM leukemia 73.3% | MOLT-4 leukemia 87.9%

COc1ccc(-c2cc(C(=O)N=Nc3c(O)[nH]c4ccccc34)no2)cc1
inactive: SK-MEL-2 melanoma 97.9% | EKVX NSCLC 97.4% | SN12C renal 94.9% | UO-31 renal 81.5% | TK-10 renal 118% | ACHN renal 107% | CAKI-1 renal 86% | A498 renal 84.6% | CCRF-CEM leukemia 101% | MOLT-4 leukemia 106%

CC(=O)O[C@H]1CC[C@]2(C)[C@H]3CC[C@@H]4[C@H]5[C@H](C(C)C)CC[C@]5(C(=O)OCC(CO)(CO)N=C(N)N)CC[C@@]4(C)[C@]3(C)CC[C@H]2C1(C)C
inactive: SK-MEL-2 melanoma 102% | EKVX NSCLC 88.7% | SN12C renal 13.7% | UO-31 renal 55.1% | TK-10 renal 88% | ACHN renal 83.4% | CAKI-1 renal 81.1% | A498 renal 113% | CCRF-CEM leukemia 11.3%
active: MOLT-4 leukemia 0.198%

O=C(CN1CCN(c2cc3c(cc2F)c(=O)c(C(=O)O)cn3C2CC2)CC1)Nc1nc(-c2ccc(Cl)cc2)cs1
inactive: SK-MEL-2 melanoma 21.9% | EKVX NSCLC 35.4% | SN12C renal 15.8% | UO-31 renal 20.2% | TK-10 renal 26.7% | ACHN renal 25.1% | CAKI-1 renal 30.4% | CCRF-CEM leukemia 23.8% | MOLT-4 leukemia 30.5%
active: A498 renal 4.43%

CCOC(=O)C(CC)n1c(=O)c2cc(OC)c(OC)cc2c2cnc3[nH]ccc3c21 (stereo not given)
inactive: SK-MEL-2 melanoma 103% | EKVX NSCLC 76.4% | SN12C renal 64.9% | UO-31 renal 37% | TK-10 renal 74.2% | ACHN renal 61.8% | CAKI-1 renal 59% | CCRF-CEM leukemia 81.1% | MOLT-4 leukemia 53.6%
active: A498 renal -9.97%

C=C(CN1CCN(c2cccc(C(F)(F)F)n2)CC1)c1ccc(C(=O)Nc2ccccc2N)cc1
active: SK-MEL-2 melanoma -9.9% | CCRF-CEM leukemia -32.1% | MOLT-4 leukemia -14.5%
inactive: EKVX NSCLC 47.2% | SN12C renal 15.5% | UO-31 renal 12% | TK-10 renal 41.6% | ACHN renal 34% | CAKI-1 renal 14.3% | A498 renal 35.6%

COCCCNc1nc(NC(=O)c2ccc(F)cc2C)cc(-c2cccnc2)n1
inactive: SK-MEL-2 melanoma 95.6% | EKVX NSCLC 108% | SN12C renal 91.1% | UO-31 renal 88.5% | TK-10 renal 111% | ACHN renal 109% | CAKI-1 renal 99.1% | A498 renal 85.4% | CCRF-CEM leukemia 96.5% | MOLT-4 leukemia 93.9%

Nc1nc(-c2ccc(F)cc2)cc(-c2cnn(-c3ccccc3)n2)n1
inactive: SK-MEL-2 melanoma 96% | EKVX NSCLC 99.7% | SN12C renal 111% | UO-31 renal 86.8% | TK-10 renal 121% | ACHN renal 100% | CAKI-1 renal 86.2% | A498 renal 85.9% | CCRF-CEM leukemia 103% | MOLT-4 leukemia 104%

CCN(C(=O)CN1CCN(c2cc3c(cc2F)c(=O)c(C(=O)O)cn3C2CC2)CC1)c1nc(-c2ccc(OC)cc2)cs1
active: SN12C renal 9.96%
inactive: SK-MEL-2 melanoma 79.2% | EKVX NSCLC 58.9% | UO-31 renal 33% | TK-10 renal 77.2% | ACHN renal 78% | CAKI-1 renal 75.7% | A498 renal 66.6% | CCRF-CEM leukemia 61.2% | MOLT-4 leukemia 70.6%

O=C(Cc1ccccc1)c1ccc(Cl)cc1
inactive: SK-MEL-2 melanoma 99% | EKVX NSCLC 87.4% | SN12C renal 89% | UO-31 renal 111% | TK-10 renal 99.5% | ACHN renal 103% | CAKI-1 renal 75.2% | A498 renal 90.9% | CCRF-CEM leukemia 99.1% | MOLT-4 leukemia 84.2%

ClC1=C2NC=NC2n2c(nnc2-c2ccc(Cl)cc2)N1 (stereo not given)
inactive: SK-MEL-2 melanoma 95.8% | EKVX NSCLC 105% | SN12C renal 94.5% | UO-31 renal 92% | TK-10 renal 122% | ACHN renal 109% | CAKI-1 renal 98.8% | A498 renal 73.1% | CCRF-CEM leukemia 99.9% | MOLT-4 leukemia 99.6%

CC(C)c1c(C(=O)Nc2ccccc2)c(-c2ccccc2)c(-c2ccc(F)cc2)n1CC[C@@H]1CC=CC(=O)O1
active: SK-MEL-2 melanoma -55.9% | SN12C renal -15.5% | UO-31 renal -75.9% | ACHN renal -27.8% | CAKI-1 renal 4.73% | CCRF-CEM leukemia -29.1% | MOLT-4 leukemia -33.2%
inactive: EKVX NSCLC 34.4% | TK-10 renal 28.5% | A498 renal 73.7%

CNCCCn1c2c(c3ccc([N+](=O)[O-])cc3c1=O)C(=O)c1cc(OC)cnc1-2
active: SK-MEL-2 melanoma -43.9% | EKVX NSCLC 4.21% | SN12C renal -29.7% | UO-31 renal -78.4% | TK-10 renal -23.9% | ACHN renal -65.2% | CAKI-1 renal -83.4% | A498 renal -97% | CCRF-CEM leukemia -31.9% | MOLT-4 leukemia -10.9%

CCN(CC)CCCC(C)NCCCNc1cccc2cccnc12 (stereo not given)
inactive: SK-MEL-2 melanoma 112% | EKVX NSCLC 101% | SN12C renal 86.5% | UO-31 renal 72.2% | TK-10 renal 97.7% | ACHN renal 108% | CAKI-1 renal 98.4% | A498 renal 81.8% | CCRF-CEM leukemia 96.9% | MOLT-4 leukemia 94.1%

COc1cccc(/C=C\C(=O)c2ccccc2)c1
inactive: SK-MEL-2 melanoma 105% | EKVX NSCLC 90.7% | SN12C renal 70.1% | UO-31 renal 60.2% | TK-10 renal 102% | ACHN renal 75% | CAKI-1 renal 66.6% | A498 renal 93.8% | CCRF-CEM leukemia 25.2% | MOLT-4 leukemia 28.8%

C=C1C(=O)O[C@H]2[C@H]1CC/C(Cn1cc(Cc3c[nH]c4ccccc34)nn1)=C\CC[C@@]1(C)O[C@@H]21
inactive: SK-MEL-2 melanoma 51.2% | EKVX NSCLC 53.6% | SN12C renal 39.4% | TK-10 renal 14.7% | CAKI-1 renal 31.7% | A498 renal 64.3%
active: UO-31 renal -71.1% | ACHN renal -36.1% | CCRF-CEM leukemia -17.1% | MOLT-4 leukemia -1.1%

c1ccc2sc(SCCCn3ccnc3)nc2c1
inactive: SK-MEL-2 melanoma 68.7% | EKVX NSCLC 90.5% | SN12C renal 84.2% | UO-31 renal 84.9% | TK-10 renal 84.2% | ACHN renal 100% | CAKI-1 renal 98% | A498 renal 80.6% | CCRF-CEM leukemia 81.6% | MOLT-4 leukemia 95.6%

CCN(CC)CCC(=O)c1ccc(OC)c2ccccc12
inactive: SK-MEL-2 melanoma 91.7% | EKVX NSCLC 94% | SN12C renal 106% | UO-31 renal 62.3% | TK-10 renal 60.1% | ACHN renal 105% | CAKI-1 renal 88.7% | A498 renal 124% | CCRF-CEM leukemia 18.7% | MOLT-4 leukemia 29.1%

Nc1c(C(=O)Nc2ccccc2)sc2nc3c(cc12)CN(CCc1ccccc1)CC3
inactive: SK-MEL-2 melanoma 105% | EKVX NSCLC 88.3% | SN12C renal 89.4% | UO-31 renal 80.3% | TK-10 renal 113% | ACHN renal 95.3% | CAKI-1 renal 86.9% | A498 renal 91.3% | CCRF-CEM leukemia 104% | MOLT-4 leukemia 104%

C=C1CC[C@@H]2[C@](C)(COC(C)=O)[C@H](OC(C)=O)CC[C@@]2(C)[C@@H]1CC(Nc1ccc(S(=O)(=O)Nc2nc(C)cc(C)n2)cc1)C1=CCOC1=O (stereo not given in full)
inactive: SK-MEL-2 melanoma 88.5% | EKVX NSCLC 74.5% | SN12C renal 38.2% | UO-31 renal 71.2% | TK-10 renal 111% | ACHN renal 71.6% | CAKI-1 renal 74% | A498 renal 85.3% | MOLT-4 leukemia 24.6%
active: CCRF-CEM leukemia 2.96%

Cc1ccc(-c2nc(/C=N/Nc3cc(C)nc4ccc(Cl)cc34)c(C)o2)cc1
active: EKVX NSCLC -41.2% | SN12C renal -81.2% | UO-31 renal -99.7% | TK-10 renal -54.8% | ACHN renal -100% | CAKI-1 renal -63.6% | CCRF-CEM leukemia -51.3% | MOLT-4 leukemia -31.3%
inactive: SK-MEL-2 melanoma 95.1% | A498 renal 67.6%

COc1cc(OC)c(/C=C/C(=O)c2c(OC)cc(OC)cc2OC)c(OC)c1
inactive: EKVX NSCLC 38.2% | SN12C renal 22.6% | UO-31 renal 30.3% | TK-10 renal 46.8% | ACHN renal 35.9%
active: SK-MEL-2 melanoma 6.13% | CAKI-1 renal 7.16% | A498 renal 7.18% | CCRF-CEM leukemia 6.27% | MOLT-4 leukemia -2.79%

CCCCCCCCCCCCCC(=O)C(C)N (stereo not given)
inactive: SK-MEL-2 melanoma 72.5% | UO-31 renal 64.9% | TK-10 renal 48.5% | ACHN renal 39.2% | CAKI-1 renal 77.6% | A498 renal 11.3% | CCRF-CEM leukemia 60.2% | MOLT-4 leukemia 46.8%
active: EKVX NSCLC 5.65% | SN12C renal 5.02%

CC/C=C\C[C@H](O)C/C=C1/C(=O)C=C[C@@H]1C/C=C\CCCC(N)=O
active: SN12C renal -4.37% | UO-31 renal -70.8% | TK-10 renal -13% | ACHN renal -82.2% | CCRF-CEM leukemia -4.33% | MOLT-4 leukemia -13%
inactive: SK-MEL-2 melanoma 13.9% | EKVX NSCLC 23.6% | CAKI-1 renal 11.3% | A498 renal 54.6%

O=C1/C(=C/c2ccc(Cl)c(Cl)c2)CN(C(=O)CCN2CCC(=NO)CC2)C/C1=C\c1ccc(Cl)c(Cl)c1
active: SK-MEL-2 melanoma -86.9% | EKVX NSCLC -85.1% | SN12C renal -97.3% | UO-31 renal -95.7% | TK-10 renal -88.9% | ACHN renal -98.4% | CAKI-1 renal -92.1% | A498 renal -92% | CCRF-CEM leukemia -28.2% | MOLT-4 leukemia -21.7%
